According to PubChem BioAssay AID651650 (Sanford-Burnham Center for Chemical Genomics, 2012):

Target: Neuropilin-1 (Homo sapiens) (UniProt O14786)
Test: blockers of CendR peptide binding to NRP-1 – biochemical, FP and AlphaScreen panel, dose response (AID 651650)
Conditions: NRP-1 b1b2 / RPARPAR peptide binding, FP or AlphaScreen; run 1, at 100 µM (top of the series)

Neuropilin-1 (Homo sapiens), sequence (O14786 whole entry, looked up): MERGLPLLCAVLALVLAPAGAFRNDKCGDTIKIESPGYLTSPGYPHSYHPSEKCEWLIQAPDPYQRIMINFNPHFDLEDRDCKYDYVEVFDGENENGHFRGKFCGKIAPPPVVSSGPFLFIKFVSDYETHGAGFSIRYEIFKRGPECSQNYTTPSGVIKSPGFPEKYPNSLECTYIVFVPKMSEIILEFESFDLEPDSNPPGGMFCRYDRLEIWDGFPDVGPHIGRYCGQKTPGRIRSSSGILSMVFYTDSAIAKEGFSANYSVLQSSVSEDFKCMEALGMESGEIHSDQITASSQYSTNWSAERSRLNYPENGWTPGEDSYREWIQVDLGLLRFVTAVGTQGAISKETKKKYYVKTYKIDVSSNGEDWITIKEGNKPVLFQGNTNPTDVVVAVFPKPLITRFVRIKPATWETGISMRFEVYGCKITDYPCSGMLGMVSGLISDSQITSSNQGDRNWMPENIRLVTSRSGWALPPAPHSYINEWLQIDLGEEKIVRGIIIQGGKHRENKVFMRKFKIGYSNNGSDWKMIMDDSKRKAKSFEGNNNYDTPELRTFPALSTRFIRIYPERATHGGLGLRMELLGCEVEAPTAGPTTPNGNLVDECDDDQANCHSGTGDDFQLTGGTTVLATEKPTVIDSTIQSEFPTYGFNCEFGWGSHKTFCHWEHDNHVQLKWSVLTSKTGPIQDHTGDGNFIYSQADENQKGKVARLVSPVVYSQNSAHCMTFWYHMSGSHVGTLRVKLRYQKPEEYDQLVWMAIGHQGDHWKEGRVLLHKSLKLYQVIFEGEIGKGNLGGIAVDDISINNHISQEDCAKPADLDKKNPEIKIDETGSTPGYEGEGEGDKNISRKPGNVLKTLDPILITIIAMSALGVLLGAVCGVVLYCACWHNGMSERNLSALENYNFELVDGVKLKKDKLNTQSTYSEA

| SMILES | inhibition [%] |
| --- | --- |
| Cc1cc2c(=O)[nH]cnc2s1 | 13.4 |
| COc1ccc(CCNC(=O)c2ccc(Cl)c(S(=O)(=O)N(C)c3ccccc3)c2)cc1 | -7.22 |
| O=[N+]([O-])c1ccc(Nc2nc(NC3CCCCC3)nc(N3CCCC3)n2)cc1 | 25.6 |
| CCOC(=O)[C@]12CCCC=C1N(CCC1=CCCCC1)C(=O)[C@H](CC(=O)NCC13CC4CC(CC(C4)C1)C3)C2 | 20.7 |
| Cn1c(=O)c2[nH]c(COc3ccccc3)nc2n(C)c1=O | 16.6 |
| CN(C(=O)COC(=O)c1cnc(Cl)c(Cl)c1)C1CCCCC1 | 49.2 |
| COc1ccc2c(c1)N(C)/C(=C1/SC(=NCc3ccccc3)N(c3ccccc3)C1=O)S2 | 36.5 |
| CC(C)C(N)c1csc(NC(=O)Nc2cccc(C(F)(F)F)c2)n1 (configuration not stated) | 28.7 |
| Cc1ccc(NC(=O)COc2ncnc3c(Cl)cc(Cl)cc23)cc1[N+](=O)[O-] | -2.85 |
| CC(C)(C)C(=O)COC(=O)c1cc(-c2ccncc2)nc2ccccc12 | 19.4 |
| O=C(NNC(=O)c1ccccc1Cl)c1cccnc1 | 94 |
| CC(=O)C(C(c1ccccc1)N1CCCc2ccccc21)N1CCOCC1 (configuration not stated) | 54 |
| O=C(NCc1ccccc1)c1ccc(N2CCC3(CC2)CC(c2ccc(Cl)cc2)=NO3)c([N+](=O)[O-])c1 | 69.3 |
| COc1ccccc1N1CCN(C(=O)C2c3ccccc3Oc3ccccc32)CC1 | 38.7 |
| Cc1ccc(NC(=S)N2CCN(Cc3ccccc3)CC2)cc1 | -7.69 |
| O=C(COc1ccc(Br)cc1CO)Nc1ccc(F)cc1 | -9.04 |
| NC(=O)C(c1ccc(Cl)cc1Cl)c1ncc(C(F)(F)F)cc1Cl (configuration not stated) | 88.6 |
